Test results published in PubChem BioAssay (NCI).
This is part of a sample that, as a whole, favours compounds with a hit. Of some 83,000 tested, about 20% had one in any assay.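 Values shown are percent growth following 48 h exposure of cells in 96-well plates to a single concentration of compound; below 10 was considered active.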 Activity calls are given as the source filed them.

Tested on: IGROV1 ovarian
Experiment: NCI-60 one-dose screen, 48 h (100 = growth as untreated, 0 = no growth, -100 = all killed)
Settings: 10 µM

SMILES	growth
Nc1nc(N)c2cc(S(=O)(=O)c3cccc(C(F)(F)F)c3)ccc2n1	39.5% (inactive)
CCN(CC)C(=O)/C=C(/C)c1ccccc1	117% (inactive)
CCC(O)CC(CC)CO (stereo not given)	114% (inactive)
COc1ccc(OC)c(/C=C2\CCc3ccccc3C2=O)c1	50.9% (inactive)
O=C(O)CCCCNC(=O)c1ccccc1	108% (inactive)
C/C(=N/NC(N)=O)c1ccco1	104% (inactive)
Cc1ccc(CCCC(=O)O)c(C)c1	108% (inactive)
CC(=O)OCC1OC(OC2=C(CC=C(C)C)C(=O)c3ccccc3C2=O)C(OC(C)=O)C(OC(C)=O)C1OC(C)=O (stereo not given)	68% (inactive)
C=CC(O)CCC (stereo not given)	121% (inactive)
COc1cc(C(=O)NC(=S)Nc2ccc3ccccc3c2)cc(OC)c1OC	95.5% (inactive)
O=[N+]([O-])c1cccc(C(F)(F)F)c1	105% (inactive)
CCOc1ccc(/C=N/N=C(N)N)cc1OCC	95.9% (inactive)
CCc1ccc(/C(C#N)=C/C=C/c2ccccc2)cc1	35.9% (inactive)
COC(=O)c1ccc(NC(=O)CCl)cc1	50.6% (inactive)
CCn1c(=O)n(C)c2c(=O)n(C)c(=O)n(C)c21	122% (inactive)
COCCCC/C(=N\OCCN)c1ccc(C(F)(F)F)cc1	105% (inactive)
CC(=O)c1ccc(C(C)(C)C)cc1	96.7% (inactive)
COc1ccc(NC(=O)CCl)cc1	59% (inactive)
Cc1ccc(/C(C#N)=C/c2ccc3c(c2)OCO3)cc1	72.4% (inactive)
CC(=O)Oc1ccc(Br)cc1C(=O)O	98.4% (inactive)
